From PubChem BioAssay
Shown are actives, neighbours in structure and some others; about 14% of the full set was active somewhere.
HCMV inh = inhibitors of human cytomegalovirus. HFF cells, HCMV-luciferase reporter, 72 h; active compounds read low. activity change, negative = inhibition, % at 57.5 µM. hit rate 4.5% among 410,000. AID 1259415; in the data active means activity change below about -60%; inconclusive means no clear call, values can overlap the other calls; inactive means above about -39%
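Steps: HFFs plated, 16 h 37C; compounds added; HCMV-luciferase added to MOI 1 PFU/cell; 72 h 37C; OneGlo reagent, 5 min room temperature; luminescence read, normalized to controls.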
Pf growth 48h = inhibits P. falciparum growth in the first generation, 48 h; P. falciparum luciferase growth in erythrocytes, 48 h; hit rate 5.9% among 310,000; AID 504832; Potency, µM (highest dose often 28.7 µM), inactives show top-dose activity change, negative = inhibition, most hits filed as inhibitors; further: potency means the concentration at half of the fitted maximal effect
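Growth was read as firefly luciferase luminescence after a 48 h, 37 C, 5% CO2 exposure of compounds to reporter-bearing P. falciparum cultures (0.1% parasitemia, 2% hematocrit final) in Albumax-supplemented RPMI 1640.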
Pf growth 96h = P. falciparum growth inhibition at 96 hour, primary screen for plastid delayed-death inhibitors; AID 504834; hit rate 6.9% among 320,000; Potency, µM (series often up to 28.7 µM), for inactives: at the highest dose activity change, negative = inhibition, actives largely listed as inhibitors; P. falciparum luciferase reporter growth, 96 h; further: potency means the concentration at half of the fitted maximal effect
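P. falciparum expressing integrated firefly luciferase grown in erythrocytes (2% hematocrit, 0.05% parasitemia final) with compounds for 96 hours at 37 C, 5% CO2. Growth inhibition read as loss of luminescence after adding luciferase detection reagent.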
FBPA Giardia inh = inhibitors of Giardia lamblia fructose-1,6-bisphosphate aldolase; purified Giardia FBPA; hit rate 0.71% among 290,000; Potency, µM (series often up to 59.6 µM), for inactives: top-dose activity, negative = inhibition, hits mostly inhibitors; A8B2U2; further: potency means the concentration at half of the fitted maximal effect; nearly all actives have a fitted effect of over 55% in size
Target sequence (A8B2U2 whole entry, looked up): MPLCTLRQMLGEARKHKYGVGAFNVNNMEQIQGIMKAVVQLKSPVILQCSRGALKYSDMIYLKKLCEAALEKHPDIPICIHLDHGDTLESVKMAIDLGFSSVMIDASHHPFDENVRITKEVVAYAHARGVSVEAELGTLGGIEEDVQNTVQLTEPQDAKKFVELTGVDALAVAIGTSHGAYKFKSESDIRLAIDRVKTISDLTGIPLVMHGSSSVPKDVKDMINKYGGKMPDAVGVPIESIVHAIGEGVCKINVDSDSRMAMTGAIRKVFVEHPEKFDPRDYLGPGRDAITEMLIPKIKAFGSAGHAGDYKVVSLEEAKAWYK
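Giardia FBPA (40 nM reagent) was preincubated 10 min at RT with compound (up to 57.5 uM final), then substrate plus GAPDH/TPI/NAD/arsenate coupling system with diaphorase/resazurin was added; resorufin fluorescence (525/598 nm) was read after 20 min.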
Sm TGR block = S. mansoni TGR enzyme inhibition. AID 485364. hit rate 3% among 360,000. Potency, µM (highest dose often 114 µM), for inactives: at the top dose activity change, negative = inhibition, hits mostly inhibitors. Q962Y6. purified TGR, DTNB reduction, TNB absorbance 405 nm; further: potency means the concentration at half of the fitted maximal effect; nearly all actives have a fitted effect of over 60% in size
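TGR 20 nM + NADPH 100 uM (dispensed conc.), cpd preinc 15 min RT; start with NADPH (500 uM addition) then DTNB (15 mM addition). Kinetic TNB absorbance, 405 nm filter. Four-parameter Hill fit across titration.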
Numbers without * were called inactive; ? = inconclusive; . = no result shown; [ ] = dose if it differs, or a comment. Unless noted, the call rests on the fitted dose curve; in most records, active means well fitted curve in the direction sought with a large enough effect; inconclusive means small, poorly fitted or top-dose-only effect, or another doubt; inactive means no such curve, though single readings can be large; an effect the other way counts as inactive or inconclusive. On the % scale 0 is the no-effect control and ±100 the full control effect.

SMILES | HCMV inh | Pf growth 48h | Pf growth 96h | FBPA Giardia inh | Sm TGR block
CCN(C1CCCCC1)S(=O)(=O)CCNC(=O)c1ccccc1 | -12.3 | ? | 7.0% | . | 9.0%
O=C(NC(Nc1nc2ccc([N+](=O)[O-])cc2s1)(C(F)(F)F)C(F)(F)F)c1cccnc1 | -102.1* | 7.38µM* | ? | 0.4% | -13.6%
Cc1noc(C)c1COC(=O)c1ccccc1Sc1ccccc1C#N | 12.5 | . | 11.7µM* | -1.0% | -1.3%[11.4 µM]
O=C1C(n2cccc2)c2ccccc2N1Cc1ccc(C(F)(F)F)cc1 (centres undefined) | 23.0 | . | . | . | .
O=C(NCC(c1ccc(Cl)cc1)N1CCCCC1)c1ccccc1 (centres undefined) | -13.0 | . | . | . | -5.5%
COc1ccc(NC(=O)c2cc(C)no2)cc1 | 78.7 | -17.1% | 15.3% | 0.7% | 9.8%
O=C(Cn1nc(CNc2ccc(Cl)cc2)[n+]2c1CCCCC2)c1ccc(Br)cc1 | 14.6 | 0.928µM* | ? | -3.4% | -9.6%
CC(=O)Nc1ccc(NC(=O)C(C)OC(=O)C2(c3ccccc3F)CCCC2)cc1 (centres undefined) | -3.4 | 8.28µM* | 11.7µM* | . | 3.0%
CC(C)NC(=NCc1ccc(Cl)cc1Cl)Nc1ccccc1 | -101.0* | . | ? | -0.2% | -0.1%
Cc1cc(N/N=C/c2ccccc2O)c2ccccc2n1 | ? | 0.522µM* | ? | -0.8% | 0.0%
Cc1ccc(S(=O)(=O)NC(=O)C2(C)CCN2C(=O)Cc2ccc(Cl)cc2Cl)cc1 (centres undefined) | -14.4 | . | . | . | .
Cc1cc(O)cc(O)c1-c1onc(C(F)(F)F)c1-c1cscn1 | -71.4* | 3.2% | 55.5% | 3.7% | 4.2%
COc1ccc2nc(C)cc(N/N=C/c3cccc(OC)c3O)c2c1 | -6.9 | 0.0928µM* | -8.8% | 9.0% | 6.1%
Cc1ccc(C2=NN(C(=O)CSc3nc4ncc(Cl)cc4[nH]3)C(c3ccco3)C2)cc1 (centres undefined) | 11.3 | -13.1% | 11.7µM* | -13.5% | 14.1µM*
CCOc1ccc(CCNC(=O)c2cc3c(-c4cccc(OC)c4)nn(C)c3s2)cc1OCC | -62.8* | . | . | . | 2.6%
CCc1ccc(NC(=O)c2cc(S(=O)(=O)N3CCCC3)c[nH]2)cc1 | . | ? | -7.4% | -14.1% | 1.6%
CN(CC(=O)Nc1ccc(F)cc1F)S(=O)(=O)c1ccc(C(=O)N2CCOCC2)s1 | 1.0 | . | . | . | 2.9%
C/C(=N/NC(N)=S)c1cc2ccc(O)cc2oc1=O | -22.0 | ? | 0.828µM* | -9.5% | -11.2%
Cc1ccccc1S(=O)(=O)NC(=O)C1(C)CCN1C(=O)Cc1cc(F)ccc1F (centres undefined) | -20.2 | . | . | . | .
CCOc1ccc2nc(NC(=O)CSc3nnnn3C3CCCCC3)sc2c1 | -1.4 | 39.0% | 4.15µM* | -3.1% | -35.5%
CCOC(=O)c1c(NC(=O)C2CC2)sc2c1CC(C)(C)OC2 | -16.2 | 11.7µM* | -4.1% | 3.2% | 15.7%
COc1ccc(OC)c(CCNC(=O)CCCn2c(=O)c3cccn3c3ccccc32)c1 | ? | . | . | . | -1.9%
O=C(NC1CCCc2c1cnn2-c1ccccc1F)c1ccncc1 (centres undefined) | -84.0* | . | . | . | .
COc1ccccc1/C=C/C(=O)/C=C/c1ccccc1O | -98.0* | ? | ? | -19.9% | 20µM*
COc1ccccc1/C=C1\SC(=S)N(CCC(=O)Nc2cc(C)on2)C1=O | 14.6 | -7.4% | 9.28µM* | -2.2% | 2.7%
COC(=O)C1=C(c2ccc(-c3ccccc3)c(F)c2)C[C@@H]2CC[C@H]1N2C(=O)N1CCOCC1 | -29.8 | ? | ? | . | -4.1%
N#Cc1ccsc1NC(=O)C1CCN(C(=O)c2ccc(Cl)cc2)CC1 | 1.1 | -6.6% | -14.4% | . | ?
O=[N+]([O-])c1ccc(Cl)c([N+](=O)[O-])c1 | -73.9* | 10.4µM* | ? | . | 2.24µM*
O=C(c1ccco1)N1CCN(C(c2ccccn2)c2nnnn2C2CCCC2)CC1 (centres undefined) | -7.4 | 97.4% | 56.7% | 2.5% | ?
